Results as given in PubChem BioAssay AID1159580 (chemical genetic matrix, 2015).
Among all 5,500 compounds or so, about 2,000 (36%) were called active. Roughly 18% stayed inconclusive and do not appear here. No stated cut-off is given here; in the data, active means normalized growth mostly below about 0.91 (no sharp cut-off); inconclusive means no clear call, values can overlap the other calls; inactive means mostly above about 0.92. The list shows a part of the results.

Assay: chemical genetic growth profiling, strain panel (AID 1159580);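 further: tested at 20 µM; growth read once vehicle control cultures reached saturation at 30 °C; 1 = growth at the plate median or of vehicle wells; lower values mean less growth of the strain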
Conditions: growth OD

Measured: normalized growth

C[C@H]1[C@H]2CCC3C4CC=C5C[C@@H](N(C)C)CC[C@]5(C)C4CC[C@@]32CN1C (some centres not stated)
inactive: S. cerevisiae deletion strains, locus YJR075W, strain HOC1, hits give low values 0.974 | S. cerevisiae deletion strains, locus YKL009W, strain mrt4, hits give low values 0.985 | S. cerevisiae deletion strains, locus YKL068W, hits give low values 0.989 | S. cerevisiae deletion strains, locus YKL085W, strain MDH1 (second series), hits give low values 0.997 | S. cerevisiae deletion strains, locus YKL085W, strain MDH1, hits give low values 0.997 | S. cerevisiae deletion strains, locus YKL160W, strain elf1, hits give low values 0.995 | S. cerevisiae deletion strains, locus YKL190W, strain CNB1, hits give low values 0.98 | S. cerevisiae deletion strains, locus YKR001C, strain vps1, hits give low values 0.989 | S. cerevisiae deletion strains, locus YKR026C, strain gcn3, hits give low values 0.99 | S. cerevisiae deletion strains, locus YKR091W, strain srl3, hits give low values 0.995 | S. cerevisiae deletion strains, locus YLL001W, strain dnm1, hits give low values 0.98 | S. cerevisiae deletion strains, locus YLL026W, hits give low values 0.987 | S. cerevisiae deletion strains, locus YLL041C, strain sdh2, hits give low values 1 | S. cerevisiae deletion strains, locus YLR027C, strain aat2, hits give low values 0.996 | S. cerevisiae deletion strains, locus YLR039C, strain RIC1, hits give low values 1.01 | S. cerevisiae deletion strains, locus YLR058C, strain SHM2, hits give low values 0.98 | S. cerevisiae deletion strains, locus YLR102C, strain apc9, hits give low values 0.992 | S. cerevisiae deletion strains, locus YLR113W, strain HOG1, hits give low values 1.02 | S. cerevisiae deletion strains, locus YLR221C, strain rsa3, hits give low values 0.997 | S. cerevisiae deletion strains, locus YLR258W, strain gsy2, hits give low values 0.975 | S. cerevisiae deletion strains, locus YLR262C, strain YPT6 (second series), hits give low values 1 | S. cerevisiae deletion strains, locus YLR262C, strain YPT6, hits give low values 0.962 | S. cerevisiae deletion strains, locus YLR268W, strain sec22, hits give low values 1.02 | S. cerevisiae deletion strains, locus YLR320W, strain mms22, hits give low values 0.955 | S. cerevisiae deletion strains, locus YLR330W, strain CHS5, hits give low values 0.992 | S. cerevisiae deletion strains, locus YLR342W, strain FKS1 (second series), hits give low values 0.986 | S. cerevisiae deletion strains, locus YLR342W, strain FKS1, hits give low values 0.991 | S. cerevisiae deletion strains, locus YLR357W, strain rsc2, hits give low values 0.955 | S. cerevisiae deletion strains, locus YLR370C, strain arc18, hits give low values 0.992 | S. cerevisiae deletion strains, locus YLR371W, strain rom2, hits give low values 0.981 | S. cerevisiae deletion strains, locus YLR384C, strain iki3, hits give low values 0.983 | S. cerevisiae deletion strains, locus YLR418C, strain cdc73, hits give low values 0.937 | S. cerevisiae deletion strains, locus YML016C, strain PPZ1, hits give low values 0.993 | S. cerevisiae deletion strains, locus YML032C, strain rad52, hits give low values 0.94 | S. cerevisiae deletion strains, locus YML120C, strain ndi1, hits give low values 1.01 | S. cerevisiae deletion strains, locus YML124C, strain tub3, hits give low values 0.996 | S. cerevisiae deletion strains, locus YMR058W, strain fet3, hits give low values 0.993 | S. cerevisiae deletion strains, locus YMR078C, strain ctf18, hits give low values 0.988 | S. cerevisiae deletion strains, locus YMR125W, strain sto1, hits give low values 0.947 | S. cerevisiae deletion strains, locus YMR129W, hits give low values 0.997 | S. cerevisiae deletion strains, locus YMR205C, strain PFK2, hits give low values 0.935 | S. cerevisiae deletion strains, locus YMR223W, strain ubp8, hits give low values 0.972 | S. cerevisiae deletion strains, locus YMR231W, strain pep5, hits give low values 0.994 | S. cerevisiae deletion strains, locus YMR263W, strain SAP30, hits give low values 0.987 | S. cerevisiae deletion strains, locus YMR307W, strain GAS1, hits give low values 0.874 | S. cerevisiae deletion strains, locus YNL067W, strain RPL9B, hits give low values 0.978 | S. cerevisiae deletion strains, locus YNL071W, strain lat1, hits give low values 0.987 | S. cerevisiae deletion strains, locus YNL128W, strain TEP1, hits give low values 0.981 | S. cerevisiae deletion strains, locus YNL153C, strain GIM3, hits give low values 0.982 | S. cerevisiae deletion strains, locus YNL183C, strain NPR1, hits give low values 0.973 | S. cerevisiae deletion strains, locus YNL209W, strain ssb2, hits give low values 1 | S. cerevisiae deletion strains, locus YNL233W, strain BNI4, hits give low values 1 | S. cerevisiae deletion strains, locus YNL248C, strain rpa49, hits give low values 0.991 | S. cerevisiae deletion strains, locus YNL250W, strain rad50, hits give low values 0.965 | S. cerevisiae deletion strains, locus YNL271C, strain bni1, hits give low values 0.988 | S. cerevisiae deletion strains, locus YNL298W, strain CLA4, hits give low values 0.977 | S. cerevisiae deletion strains, locus YNL307C, strain MCK1, hits give low values 0.988 | S. cerevisiae deletion strains, locus YNL322C, strain KRE1 (second series), hits give low values 0.992 | S. cerevisiae deletion strains, locus YNL322C, strain KRE1, hits give low values 0.994 | S. cerevisiae deletion strains, locus YNR049C, strain mso1, hits give low values 0.997 | S. cerevisiae deletion strains, locus YNR052C, strain pop2, hits give low values 0.978 | S. cerevisiae deletion strains, locus YOL006C, strain TOP1, hits give low values 0.991 | S. cerevisiae deletion strains, locus YOL012C, strain htz1 0.864 | S. cerevisiae deletion strains, locus YOL147C, strain pex11, hits give low values 0.991 | S. cerevisiae deletion strains, locus YOR001W, strain rrp6, hits give low values 1.02 | S. cerevisiae deletion strains, locus YOR061W, strain CKA2, hits give low values 0.96 | S. cerevisiae deletion strains, locus YOR069W, strain VPS5, hits give low values 1 | S. cerevisiae deletion strains, locus YOR070C, strain gyp1, hits give low values 0.993 | S. cerevisiae deletion strains, locus YOR080W, strain dia2, hits give low values 0.978 | S. cerevisiae deletion strains, locus YOR083W, strain WHI5, hits give low values 1 | S. cerevisiae deletion strains, locus YOR106W, strain vam3, hits give low values 1 | S. cerevisiae deletion strains, locus YOR136W, strain idh2, hits give low values 0.991 | S. cerevisiae deletion strains, locus YOR144C, strain elg1, hits give low values 0.991 | S. cerevisiae deletion strains, locus YOR184W, strain ser1, hits give low values 0.963 | S. cerevisiae deletion strains, locus YOR231W, strain MKK1, hits give low values 1.01 | S. cerevisiae deletion strains, locus YOR265W, strain rbl2, hits give low values 0.991 | S. cerevisiae deletion strains, locus YOR270C, strain vph1, hits give low values 1 | S. cerevisiae deletion strains, locus YOR290C, strain snf2, hits give low values 0.96 | S. cerevisiae deletion strains, locus YOR316C, strain cot1, hits give low values 0.989 | S. cerevisiae deletion strains, locus YPL051W, strain arl3, hits give low values 1 | S. cerevisiae deletion strains, locus YPL055C, strain LGE1, hits give low values 0.952 | S. cerevisiae deletion strains, locus YPL078C, strain atp4, hits give low values 1.01 | S. cerevisiae deletion strains, locus YPL106C, strain sse1, hits give low values 0.977 | S. cerevisiae deletion strains, locus YPL240C, strain hsp82, hits give low values 0.993 | S. cerevisiae deletion strains, locus YPL241C, strain CIN2, hits give low values 0.994 | S. cerevisiae deletion strains, locus YPL256C, strain CLN2, hits give low values 1.01 | S. cerevisiae deletion strains, locus YPR119W, strain clb2, hits give low values 1.01 | S. cerevisiae deletion strains, locus YPR141C, strain kar3, hits give low values 0.98 | S. cerevisiae deletion strains, locus YPR163C, strain tif3, hits give low values 0.986 | S. cerevisiae deletion strains, locus YPR167C, strain met16, hits give low values 0.987 | S. cerevisiae deletion strains, strain wtn01, hits give low values 1.02 | S. cerevisiae strains, strain wild type, hits give low values 0.981
